# Assay results published in PubChem BioAssay (NCI).
# The panel holds about 83,000 compounds, 20% with a hit somewhere; the sample as a whole holds those more often.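 Testing used 96-well plates and a 48-hour single-concentration exposure. Example: -40 means 40% of the starting cells died.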 Active and inactive are the calls of the source. How the source made its calls: active means growth percent below 10; inactive means the rest.
# Tested on: LOX IMVI melanoma
# Test: NCI-60 one-dose screen, 48 h (100 = growth as untreated, 0 = no growth, -100 = all killed)
# Details: 10 µM unless noted
row,Compound,growth
1,CC(=O)Nc1ccc2c(c1)c(NC(C)=O)nn2C(=O)Nc1ccc(Cc2ccccc2)cc1,53.6% (inactive)
2,Cc1ccc2c(c1)O/C(=C\c1cccc(OCC(=O)c3ccccc3)c1)C2=O,101% (inactive)
3,Nc1nc(SCc2ccccc2)c2ncn(C3CCCC3)c2n1,3.63% (active)
4,Cn1c2ccccc2c2c3c(c4c5ccccc5n(CCCCCC#N)c4c21)C(=O)N(O)C3=O,-66.7% (active)
5,CCN(CC)Cc1cc(Nc2c3ccc(Cl)cc3nc3c(C)cccc23)ccc1O,-84.9% (active)
6,CS(=O)(=O)c1ccc(-c2cnc3ccc(-c4cccc(S(C)(=O)=O)c4)nn23)cc1,12.3% (inactive)
7,COc1ccc(CCN2CCCn3c2nc2ccccc2c3=O)cc1,15.1% (inactive)
8,CC#CC#Cc1cccc(=O)o1,61.5% (inactive)
9,c1ccc2c(Nc3cccc4ccccc34)cccc2c1,52.6% (inactive)
10,c1ccc(CSc2ncnc3nc[nH]c23)nc1,106% (inactive)
11,O=C(O)c1cccnc1Br,96.6% (inactive)
12,COc1ccc(-c2cc(-c3cccnc3)nc3sc4c(=O)n(-c5ccc(C)cc5)cnc4c23)cc1OC,97.9% (inactive)
13,CNC(=O)c1cc(Oc2ccc3nc(NC(=O)Nc4ccc(CN5CCOCC5)c(C(F)(F)F)c4)sc3c2)ccn1,16.7% (inactive)
14,CCN(CC)CCCC(C)NCCCNc1cccc2cccnc12 (centres undefined),85.3% (inactive)
15,CCCCN(CCCC)Cc1c(C)[nH]c2cc(OC)ccc2c1=O,97.1% (inactive)
16,O=C1C[C@H](Sc2nc(-c3ccc(F)cc3)cc(C(F)(F)F)n2)[C@H]2CO[C@@H]1O2,34.8% (inactive)
17,CCCCOc1ccc(NC(=O)n2nc(NC(C)=O)c3cc(NC(C)=O)ccc32)cc1,98.5% (inactive)
18,CSc1ncnc2c1ncn2C1CCCO1 (centres undefined),102% (inactive)
19,Oc1ccccc1N=Cc1c(O)ccc2ccccc12,61.7% (inactive)
20,Cn1c2ccccc2c2c3[nH]c(=O)[nH]c(=O)c3c3c4ccccc4n(C)c3c21,22.5% (inactive)

row,Compound,growth
1,CCOC(=O)c1c2ncccc2n2c(=O)n(-c3ccc(Cl)cc3)nnc12,41.1% (inactive)
2,O=C(COc1cccc(/C=C2/Oc3ccccc3C2=O)c1)Nc1nccs1,65.4% (inactive)
3,NS(=O)(=O)c1ccc(Nc2nc3n[nH]c(Nc4ccccc4)c3c(=O)[nH]2)cc1,101% (inactive)
4,OCCNCCNc1c2ccccc2nc2ccccc12,37.8% (inactive)
5,COc1ccc(OCC(=O)Nc2ccc(-c3nc4ccccc4s3)cc2C)cc1,89% (inactive)
6,CCCCNP1(NCCCC)=NP(NCCCC)(NCCCC)=NP(NCCCC)(NCCCC)=NP(NCCCC)(NCCCC)=N1,1.62% (active)
7,COCCCN=C(N)c1ccc(NC(=O)c2ccc(C(=O)Nc3ccc(C(N)=NCCCOC)cc3)cc2)cc1,120% (inactive)
8,Cn1c2ccccc2c2c3c(c4c5ccccc5[nH]c4c21)C(=O)N(N)C3=O,23.4% (inactive)
9,CCN(CC)Cc1cc(Nc2c3ccccc3nc3cc(Cl)ccc23)ccc1O,-86.5% (active)
10,COc1nc2c(cc1S(=O)(=O)c1ccccc1)CCc1c-2cnn1-c1ccc(Cl)cc1,96.2% (inactive)
11,CN(CC(=O)N(Cc1ccc(C2CCCCC2)cc1)c1ccc(C(=O)NO)cc1)S(=O)(=O)c1c(F)c(F)c(F)c(F)c1F,-8.7% (active)
12,COc1cc(-c2nc3ccccc3s2)ccc1NC(=O)COc1ccc(Cl)cc1,64.7% (inactive)
13,CSc1[nH]c2ncnc(N)c2c1C#N,109% (inactive)
14,O=C1Nc2c(ccc(Cl)c2Cl)/C1=C/c1cc(Br)c(O)c(Br)c1,59.6% (inactive)
15,NS(=O)(=O)N(c1cc(C(F)(F)F)cc(C(F)(F)F)c1)C1CCN(Cc2ccc(F)cc2)CC1,68.9% (inactive)
16,COc1nc2c(cc1S(=O)(=O)c1ccccc1)CCc1c-2cnn1Cc1ccccc1,65.9% (inactive)
17,CN1CCN(Cc2ccc(NC(=O)c3[nH]ncc3Nc3ccnc4ccsc34)cc2)CC1,0.622% (active)
18,CC1(C)CC(C(=O)OCCCCCCCCCCC[P+](c2ccccc2)(c2ccccc2)c2ccccc2)C(C)(C)N1O (centres undefined),117% (inactive)
19,C=CC[N+]1(CC)CCN=C1CCCCCCCCCCCCCCCCC (centres undefined),-96.3% (active)
